Outcome and AC50 data for seven compounds are collected here from PubChem BioAssay (EPA / NIEHS).

Records with an inconclusive call do not appear. Active and inactive are the calls of the source. How the source made its calls, unless noted: active means hit-call score of the fitted dose curve at least 0.9, where 1 is the maximum; inactive means score below 0.9.

Experiment [1] concerns the target Transcriptional activator Myb (Homo sapiens) (UniProt P10242). Description: ATG_Myb_CIS: Attagene CIS-FACTORIAL HepG2 Assay for human Myeloblastosis (Myb) Proto-Oncogene Transcription Factor (AID 2282986). The conditions noted are these: HepG2 Attagene CIS-FACTORIAL Myb reporter transcription; actives raise or lower the signal. The gist of the method:
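Endogenous transcription factor activity at a Myb-responsive cis element is reported in human liver HepG2 cells after 24 h chemical treatment. Reporter mRNA is detected by RT-PCR and capillary electrophoresis fluorescence, with DMSO as baseline.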

Experiment [2] concerns the target Nuclear respiratory factor 1 (Homo sapiens) (UniProt Q16656). Put plainly: ATG_NRF1_CIS: Attagene CIS-FACTORIAL HepG2 Assay for human Nuclear Respiratory Factor 1 (NRF1) Orphan Gene (AID 2282987). The conditions noted are these: HepG2 NRF1 cis-element reporter, Attagene multiplex; actives raise or lower the signal. The method, boiled down:
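Human hepatoma HepG2 cells carrying transfected promoter-regulated reporter units were incubated with test chemicals for 24 h. Reporter transcripts were measured by RT-PCR plus capillary electrophoresis, and endpoints derived by bidirectional fitting with DMSO as baseline.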

A short description of experiment [3]: ATG_NFI_CIS: Attagene CIS-FACTORIAL HepG2 Assay for human Nuclear Factor I (NFI) (AID 2282989). The note with it: HepG2 cis-regulatory reporter, NFI response element transcription; actives raise or lower the signal. The method, boiled down: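 HepG2, transient MRTU, 24 h exposure; RNA→cDNA→PCR→FAM label→HpaI→CE fluorescence. Bidirectional fit, DMSO = baseline.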

A short description of experiment [4]: ATG_NRF2_ARE_CIS: Attagene CIS-FACTORIAL HepG2 Assay for human Nuclear Factor Erythroid 2 Related Factor 2 (NFR2) response to Antioxidant Response Elements (ARE) (AID 2282992).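 On AC50: reporter mRNA level measured by RT-PCR and capillary electrophoresis fluorescence.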 The conditions noted are these: HepG2 Attagene ARE/NRF2 reporter, transcription factor activity; actives raise or lower the signal. The gist of the method: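 Endogenous transcription factor activity in human liver HepG2 cells is tracked via a cis-element-driven reporter within a multiplexed set. mRNA induction is read by RT-PCR and capillary electrophoresis after 24 h, with DMSO as baseline.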

A short description of experiment [5]: ATG_Oct_MLP_CIS: Attagene CIS-FACTORIAL HepG2 Assay for human Octamer-Binding Transcription Factor (Oct) (AID 2282993). The conditions noted are these: HepG2 Attagene cis-factorial Oct reporter, mRNA; actives raise or lower the signal. The gist of the method: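 Multiplexed cis-reporter assay in human liver HepG2 cells, 24 h incubation. Reporter RNA amplified and labelled, then resolved by capillary electrophoresis; DMSO serves as negative control and baseline.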

In experiment [6] the target is Cellular tumor antigen p53 (Homo sapiens) (UniProt P04637). Put plainly: ATG_p53_CIS: Attagene CIS-FACTORIAL HepG2 Assay for human p53 Transcription Factor (AID 2282994). The conditions noted are these: HepG2 p53 cis-element reporter, Attagene mRNA; actives raise or lower the signal. The method, boiled down: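 Steps: transfect HepG2 with multiplexed cis reporter constructs; dose chemicals 24 h; extract RNA, reverse-transcribe, PCR-amplify reporter sequences; FAM-label, HpaI-digest, resolve fragments by CE. Activity fitted both directions relative to DMSO.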
Sequence of Cellular tumor antigen p53 (Homo sapiens) (P04637 whole entry, looked up, the tested form may be a part): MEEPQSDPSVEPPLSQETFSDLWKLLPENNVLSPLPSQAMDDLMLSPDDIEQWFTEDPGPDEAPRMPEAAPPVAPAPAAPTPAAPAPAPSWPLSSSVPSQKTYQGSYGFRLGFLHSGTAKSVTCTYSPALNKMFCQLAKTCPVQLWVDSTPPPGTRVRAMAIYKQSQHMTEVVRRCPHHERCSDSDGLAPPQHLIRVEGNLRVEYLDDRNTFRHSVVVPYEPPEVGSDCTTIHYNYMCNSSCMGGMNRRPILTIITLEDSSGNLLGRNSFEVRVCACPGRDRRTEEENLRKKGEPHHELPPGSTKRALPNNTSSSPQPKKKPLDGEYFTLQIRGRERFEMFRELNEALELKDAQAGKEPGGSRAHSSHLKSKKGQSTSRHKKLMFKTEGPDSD

The nature of experiment [7]: BSK_3C_TissueFactor: BioMAP Diversity Plus: 3C Assay for Tissue Factor Biomarker Activity (AID 2282997). The conditions noted are these: BioMAP 3C HUVEC, tissue factor biomarker readout; actives raise or lower the signal. The gist of the method:
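In this endothelial system, HUVEC are treated for 24 h and Tissue Factor is assessed by ELISA, normalised to DMSO.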

The nature of experiment [8]: BSK_3C_uPAR: BioMAP Diversity Plus: 3C Assay for Urokinase-type plasminogen activator receptor (uPAR) Biomarker Activity (AID 2282998). The conditions noted are these: BioMAP 3C HUVEC, uPAR biomarker ELISA; actives raise or lower the signal. The gist of the method: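 Dose primary human umbilical vein endothelial cells, incubate 24 h, measure cell-surface uPAR by ELISA, then fit the signal in both directions against the DMSO negative control.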
For orientation: ELISA stands for enzyme-linked immunosorbent assay.

A short description of experiment [9]: BSK_3C_VCAM1: BioMAP Diversity Plus: 3C Assay for Vascular cell adhesion molecule 1 (VCAM1) Biomarker Activity (AID 2282999). The note with it: BioMAP 3C HUVEC, VCAM1 ELISA, cytokine-stimulated; actives raise or lower the signal. The method, boiled down:
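HUVEC primary cells, 24 h compound exposure; VCAM-1 by ELISA; gain/loss of signal fitted bidirectionally vs DMSO baseline.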

Experiment [10] in a line: BSK_4H_Eotaxin3: BioMAP Diversity Plus: 4H Assay for Eotaxin 3 Biomarker Activity (AID 2283000).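 On Outcome: CCL26 protein level quantified by ELISA in parallel with SRB cytotoxicity check.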 The conditions noted are these: primary human endothelial cells (HUVEC); actives raise or lower the signal. The method, boiled down:
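ELISA quantitation of CCL26 (Eotaxin-3) protein from chemically dosed human vascular endothelial cells at 24 h; increases and decreases both scored relative to DMSO-treated baseline.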

Experiment [11] addresses human Peroxisome Proliferator-activated Receptor delta (PPARd), PPARD (gene 5467) (UniProt Q03181). Put plainly: ATG_PPARd_TRANS: Attagene TRANS-FACTORIAL HepG2 Assay for human Peroxisome Proliferator-activated Receptor delta (PPARd) (AID 2283002; active means hit-call score of the fitted dose curve at least 0.9, where 1 is the maximum). The gist of the method: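 HepG2 cells transiently transfected with GAL4-UAS multiplexed reporter units driven by exogenous chimeric NR-GAL4 proteins; 24 h compound exposure. Reporter mRNA measured by RT-PCR, 6-FAM primer extension, HpaI digestion and capillary electrophoresis; gain of signal fitted relative to DMSO.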

Read-out in experiment [12]: Intercellular Adhesion Molecule 1 (ICAM1), ICAM1 (gene 3383)
Description: BSK_3C_ICAM1: BioMAP Diversity Plus: 3C Assay for Intercellular Adhesion Molecule 1 (ICAM1) Biomarker Activity (AID 2283003). The conditions noted are these: primary human endothelial cells (HUVEC); actives raise or lower the signal. The gist of the method: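 ELISA readout of ICAM1 in human umbilical vein endothelial cells in the 3C system, taken 24 h post-dose. Gain or loss of signal versus DMSO was fitted in both directions, with SRB total-protein staining run in parallel.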

A short description of experiment [13]: BSK_3C_Proliferation: Cell Proliferation Assessment in the BioMAP Diversity Plus: 3C Assay (AID 2283006).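 On AC50: potency may reflect either rise or fall in cell number versus DMSO.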 The conditions noted are these: primary human endothelial cells (HUVEC). The method, boiled down:
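Proliferation as total protein: sulforhodamine B (0.1%) stain of TCA-fixed subconfluent human umbilical vein endothelial cells, absorbance 560 nm, 48 h after dosing. Activity fitted in both directions against DMSO baseline.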

In experiment [14] the target is Peroxisome proliferator-activated receptor gamma (Homo sapiens) (UniProt P37231). Description: ATG_PPARg_TRANS: Attagene TRANS-FACTORIAL HepG2 Assay for human Peroxisome Proliferator-activated Receptor-gamma (PPARg) (AID 2283007; active means hit-call score of the fitted dose curve at least 0.9, where 1 is the maximum). The method, boiled down: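 Human hepatoma HepG2, transient MRTU transfection, 24 h treatment. mRNA reporter signal by RT-PCR plus capillary electrophoresis, fluorescence detection; fitted for increase over DMSO negative control.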
Sequence of Peroxisome proliferator-activated receptor gamma (Homo sapiens) (P37231 whole entry, looked up): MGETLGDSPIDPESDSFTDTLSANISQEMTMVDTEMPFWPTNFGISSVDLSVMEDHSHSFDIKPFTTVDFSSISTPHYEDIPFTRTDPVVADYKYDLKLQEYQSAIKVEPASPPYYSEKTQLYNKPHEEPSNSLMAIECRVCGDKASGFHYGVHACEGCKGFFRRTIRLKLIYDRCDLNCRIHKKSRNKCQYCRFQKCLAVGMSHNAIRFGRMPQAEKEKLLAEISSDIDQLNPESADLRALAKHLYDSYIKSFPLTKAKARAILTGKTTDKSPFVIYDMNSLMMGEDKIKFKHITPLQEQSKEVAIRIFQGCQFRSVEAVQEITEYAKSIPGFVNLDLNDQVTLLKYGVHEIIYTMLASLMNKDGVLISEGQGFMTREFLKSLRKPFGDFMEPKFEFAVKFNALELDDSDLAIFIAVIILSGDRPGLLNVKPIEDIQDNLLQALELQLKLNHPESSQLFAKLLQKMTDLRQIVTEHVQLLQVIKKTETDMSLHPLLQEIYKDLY

Experiment [15] addresses Nuclear receptor subfamily 1 group I member 2 (Homo sapiens) (UniProt O75469). Description: ATG_PXR_TRANS: Attagene TRANS-FACTORIAL HepG2 Assay for human Pregnane X Receptor (PXR) (AID 2283008; active means hit-call score of the fitted dose curve at least 0.9, where 1 is the maximum). The gist of the method: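 HepG2 transfected (FuGene 6) with GAL4-UAS reporter units + PXR-Gal4 chimera; dosed 24 h. Total RNA → oligo(dT) RT → PCR → 6-FAM primer extension → HpaI cut → CE. Gain-of-signal vs DMSO.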

The target of experiment [16] is Myc proto-oncogene protein (Homo sapiens) (UniProt P01106). Put plainly: ATG_Myc_CIS: Attagene CIS-FACTORIAL HepG2 Assay for human Myelocytomatosis (Myc) Proto-Oncogene Transcription Factor (AID 2282990). The note with it: HepG2, Attagene cis-reporter transcription factor activity; actives raise or lower the signal. The method, boiled down: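 Transiently transfected HepG2 cells bearing cis-promoter reporter units for endogenous transcription factors; 24 h exposure. Reporter mRNA measured by RT-PCR, 6-FAM primer extension, HpaI cut and capillary electrophoresis; bidirectional fit relative to DMSO.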
Sequence of Myc proto-oncogene protein (Homo sapiens) (P01106 whole entry, looked up): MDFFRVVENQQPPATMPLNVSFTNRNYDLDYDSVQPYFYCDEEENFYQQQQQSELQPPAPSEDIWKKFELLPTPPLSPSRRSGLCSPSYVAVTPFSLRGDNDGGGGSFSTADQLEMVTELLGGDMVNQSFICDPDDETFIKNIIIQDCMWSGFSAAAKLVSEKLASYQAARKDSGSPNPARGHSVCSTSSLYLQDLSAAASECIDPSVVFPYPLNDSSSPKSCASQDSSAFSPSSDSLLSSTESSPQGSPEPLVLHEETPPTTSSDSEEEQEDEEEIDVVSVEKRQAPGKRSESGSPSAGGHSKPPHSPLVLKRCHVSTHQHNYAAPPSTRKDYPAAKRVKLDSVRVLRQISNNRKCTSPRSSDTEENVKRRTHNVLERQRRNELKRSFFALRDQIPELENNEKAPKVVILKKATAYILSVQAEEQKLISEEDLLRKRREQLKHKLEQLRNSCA

Experiment [17] addresses human Retinoic Acid Receptor gamma (RARg), RARG (gene 5916) (UniProt P13631). Description: ATG_RARg_TRANS: Attagene TRANS-FACTORIAL HepG2 Assay for human Retinoic Acid Receptor gamma (RARg) (AID 2283009; active means hit-call score of the fitted dose curve at least 0.9, where 1 is the maximum). The method, boiled down:
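Transactivation of exogenous RARg-Gal4 fusion measured as reporter transcript induction after 24 h in transfected HepG2 cells. RNA reverse-transcribed, amplified, fluorescently labeled and resolved by capillary electrophoresis; increase relative to DMSO.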

Experiment [18] concerns the target Retinoic acid receptor alpha (Homo sapiens) (UniProt P10276). Put plainly: ATG_RARa_TRANS: Attagene TRANS-FACTORIAL HepG2 Assay for human Retinoic Acid Receptor alpha (RARa) (AID 2283005; active means hit-call score of the fitted dose curve at least 0.9, where 1 is the maximum). The gist of the method: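 HepG2 transiently transfected with multiplex GAL4-UAS reporter units including a human RARa–GAL4 chimera; 24 h compound exposure. Reporter mRNA quantified by RT-PCR, 6-FAM labeling and capillary electrophoresis; gain of signal versus DMSO.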

A short description of experiment [19]: ATG_NF_kB_CIS: Attagene CIS-FACTORIAL HepG2 Assay for human Nuclear Factor Kappa B (NF-kB) (AID 2282991). The note with it: HepG2 Attagene cis-factorial NF-kB reporter mRNA; actives raise or lower the signal. The method, boiled down: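 Multiplexed cis-reporter assay in transiently transfected HepG2. 24 h treatment; RNA isolated, RT-PCR, labelled fragments resolved by CE. DMSO baseline.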

Experiment [20] concerns the target human Peroxisome Proliferator-activated Receptor alpha (PPARa), PPARA (gene 5465) (UniProt Q07869). Description: ATG_PPARa_TRANS: Attagene TRANS-FACTORIAL HepG2 Assay for human Peroxisome Proliferator-activated Receptor alpha (PPARa) (AID 2283001; active means hit-call score of the fitted dose curve at least 0.9, where 1 is the maximum). The gist of the method:
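HepG2, transient MRTU transfection, 24 h treatment. RT-PCR → FAM labelling → capillary electrophoresis. Fit vs DMSO, positive direction.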

Sequence of human Retinoic Acid Receptor gamma (RARg), RARG (gene 5916) (P13631 whole entry, looked up, the tested form may be a part): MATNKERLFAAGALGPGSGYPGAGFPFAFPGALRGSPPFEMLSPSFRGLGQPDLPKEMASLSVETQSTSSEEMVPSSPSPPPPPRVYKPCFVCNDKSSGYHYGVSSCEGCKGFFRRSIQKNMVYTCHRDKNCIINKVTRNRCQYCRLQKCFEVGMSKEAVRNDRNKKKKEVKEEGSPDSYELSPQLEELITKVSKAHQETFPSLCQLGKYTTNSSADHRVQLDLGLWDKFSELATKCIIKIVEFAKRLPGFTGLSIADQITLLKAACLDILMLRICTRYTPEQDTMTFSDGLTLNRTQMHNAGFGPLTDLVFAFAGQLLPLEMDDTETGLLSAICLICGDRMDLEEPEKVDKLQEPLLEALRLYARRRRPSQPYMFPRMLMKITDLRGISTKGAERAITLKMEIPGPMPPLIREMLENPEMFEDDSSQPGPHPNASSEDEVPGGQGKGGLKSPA
Sequence of Nuclear receptor subfamily 1 group I member 2 (Homo sapiens) (O75469 whole entry, looked up, the tested form may be a part): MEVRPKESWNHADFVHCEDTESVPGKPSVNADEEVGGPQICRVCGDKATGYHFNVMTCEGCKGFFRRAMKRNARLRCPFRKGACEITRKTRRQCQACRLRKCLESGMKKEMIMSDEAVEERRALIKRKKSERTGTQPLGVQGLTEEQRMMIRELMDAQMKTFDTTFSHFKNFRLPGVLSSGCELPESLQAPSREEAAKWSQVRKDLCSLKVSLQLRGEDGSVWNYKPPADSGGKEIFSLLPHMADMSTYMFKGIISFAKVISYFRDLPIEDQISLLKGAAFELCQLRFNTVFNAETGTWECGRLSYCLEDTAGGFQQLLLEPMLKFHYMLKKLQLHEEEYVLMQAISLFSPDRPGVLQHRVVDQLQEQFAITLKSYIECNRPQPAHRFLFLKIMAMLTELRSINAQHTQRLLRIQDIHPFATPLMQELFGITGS
Sequence of Transcriptional activator Myb (Homo sapiens) (P10242 whole entry, looked up): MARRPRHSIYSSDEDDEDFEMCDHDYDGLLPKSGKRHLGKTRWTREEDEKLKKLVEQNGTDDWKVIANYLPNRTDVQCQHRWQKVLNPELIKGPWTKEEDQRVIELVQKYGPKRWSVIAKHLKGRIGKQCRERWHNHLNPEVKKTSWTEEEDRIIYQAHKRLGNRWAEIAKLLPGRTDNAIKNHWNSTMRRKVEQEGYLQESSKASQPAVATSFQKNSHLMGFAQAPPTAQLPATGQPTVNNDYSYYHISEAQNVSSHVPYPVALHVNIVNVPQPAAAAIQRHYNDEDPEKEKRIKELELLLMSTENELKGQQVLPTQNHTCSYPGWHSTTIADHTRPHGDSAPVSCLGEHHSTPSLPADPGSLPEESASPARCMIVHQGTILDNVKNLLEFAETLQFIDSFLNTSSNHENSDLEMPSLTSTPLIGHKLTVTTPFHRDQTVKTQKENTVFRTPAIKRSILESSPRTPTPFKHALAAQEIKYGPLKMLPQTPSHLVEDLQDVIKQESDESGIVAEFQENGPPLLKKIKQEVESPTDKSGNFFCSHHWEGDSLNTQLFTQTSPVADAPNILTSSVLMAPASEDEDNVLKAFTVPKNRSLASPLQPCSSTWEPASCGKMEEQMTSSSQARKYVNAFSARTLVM
Sequence of Nuclear respiratory factor 1 (Homo sapiens) (Q16656 whole entry, looked up): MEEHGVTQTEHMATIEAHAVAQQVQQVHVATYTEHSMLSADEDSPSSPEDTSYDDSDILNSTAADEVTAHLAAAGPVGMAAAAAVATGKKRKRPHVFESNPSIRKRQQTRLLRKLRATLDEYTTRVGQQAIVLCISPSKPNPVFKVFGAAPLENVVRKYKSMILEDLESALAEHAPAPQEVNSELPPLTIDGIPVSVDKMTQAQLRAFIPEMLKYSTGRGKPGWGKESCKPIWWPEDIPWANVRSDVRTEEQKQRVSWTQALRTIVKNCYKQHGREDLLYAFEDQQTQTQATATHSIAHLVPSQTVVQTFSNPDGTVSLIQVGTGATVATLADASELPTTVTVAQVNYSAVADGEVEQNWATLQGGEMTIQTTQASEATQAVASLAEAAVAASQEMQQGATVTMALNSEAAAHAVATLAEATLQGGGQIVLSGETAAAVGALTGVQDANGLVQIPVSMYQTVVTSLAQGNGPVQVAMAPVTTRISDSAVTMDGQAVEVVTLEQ
Sequence of human Peroxisome Proliferator-activated Receptor delta (PPARd), PPARD (gene 5467) (Q03181 whole entry, looked up, the tested form may be a part): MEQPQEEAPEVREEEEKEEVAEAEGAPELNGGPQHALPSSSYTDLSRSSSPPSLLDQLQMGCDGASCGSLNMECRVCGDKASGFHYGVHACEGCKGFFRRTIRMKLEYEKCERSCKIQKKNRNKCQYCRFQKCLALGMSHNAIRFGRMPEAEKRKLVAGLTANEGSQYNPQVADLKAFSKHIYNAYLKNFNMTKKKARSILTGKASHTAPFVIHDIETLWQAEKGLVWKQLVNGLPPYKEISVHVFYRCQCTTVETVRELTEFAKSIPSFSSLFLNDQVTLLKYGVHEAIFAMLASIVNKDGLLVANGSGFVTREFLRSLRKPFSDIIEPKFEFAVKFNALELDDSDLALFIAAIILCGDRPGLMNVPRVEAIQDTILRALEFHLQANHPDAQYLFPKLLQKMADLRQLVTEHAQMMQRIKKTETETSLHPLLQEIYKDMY
Sequence of Retinoic acid receptor alpha (Homo sapiens) (P10276 whole entry, looked up, the tested form may be a part): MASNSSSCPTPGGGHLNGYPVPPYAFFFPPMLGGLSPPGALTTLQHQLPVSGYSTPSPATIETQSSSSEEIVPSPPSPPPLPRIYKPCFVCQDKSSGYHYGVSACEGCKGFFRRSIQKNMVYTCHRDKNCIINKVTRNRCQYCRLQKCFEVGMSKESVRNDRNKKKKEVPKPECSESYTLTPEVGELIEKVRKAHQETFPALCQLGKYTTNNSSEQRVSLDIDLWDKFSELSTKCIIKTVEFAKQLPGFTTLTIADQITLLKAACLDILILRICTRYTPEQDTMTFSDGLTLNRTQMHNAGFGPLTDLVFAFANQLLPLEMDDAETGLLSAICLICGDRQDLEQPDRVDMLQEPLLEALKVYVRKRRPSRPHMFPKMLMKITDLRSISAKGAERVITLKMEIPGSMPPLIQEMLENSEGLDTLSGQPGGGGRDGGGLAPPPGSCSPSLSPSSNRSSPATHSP
Sequence of human Peroxisome Proliferator-activated Receptor alpha (PPARa), PPARA (gene 5465) (Q07869 whole entry, looked up): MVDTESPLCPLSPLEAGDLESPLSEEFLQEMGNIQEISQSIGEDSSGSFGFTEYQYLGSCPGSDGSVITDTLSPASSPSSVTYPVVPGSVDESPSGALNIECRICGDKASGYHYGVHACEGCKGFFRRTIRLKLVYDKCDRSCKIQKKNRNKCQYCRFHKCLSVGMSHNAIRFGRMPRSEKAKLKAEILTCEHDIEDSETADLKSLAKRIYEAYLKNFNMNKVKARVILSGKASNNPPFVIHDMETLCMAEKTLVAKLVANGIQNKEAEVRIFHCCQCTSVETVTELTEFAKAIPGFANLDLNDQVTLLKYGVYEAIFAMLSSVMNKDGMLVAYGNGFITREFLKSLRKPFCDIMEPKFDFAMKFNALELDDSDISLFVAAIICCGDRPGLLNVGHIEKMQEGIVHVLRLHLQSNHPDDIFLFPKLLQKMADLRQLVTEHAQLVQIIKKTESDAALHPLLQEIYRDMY

What is called AC50 is the midpoint of the concentration-response curve, whichever way the signal moves. As for `CCOP(=S)(NC(C)C)Oc1ccccc1C(=O)OC(C)C` (stereo not drawn), the compound was called inactive in experiment [1], in [2], in experiment [3], in [4], in [5] and in experiment [6]. The outcome in [7], in [8], in experiment [9], in experiment [10], in [11] and in experiment [12] was inactive. The result in experiment [13] was inactive. Further, the values for the AC50 in experiment [14] and in [15] were 8.99 µM (active) and 0.599 µM (active), respectively.
In the case of `Cc1ccc(O)cc1C`, the compound was classed as inactive in experiment [1], in experiment [16], in experiment [5], in experiment [7], in [8] and in experiment [9]. The result in [10], in experiment [11], in experiment [12], in experiment [13], in [14] and in [17] was inactive.
For `CCOP(=O)(O)C(N)=O`, the compound was called inactive in [1], in experiment [2], in [3], in experiment [4], in experiment [5] and in experiment [18]. Moreover, the outcome in experiment [14], in [15] and in experiment [17] was inactive.
Take `O=c1ssc(Cl)c1Cl`: the compound was classed as inactive in experiment [1], in experiment [3], in experiment [6], in experiment [11] and in experiment [15]. Besides, the AC50 in experiment [2] is 33.4 µM (active); in experiment [19], 45 µM (active); in [4], 1.08 µM (active); in experiment [5] it was 51.6 µM (active); in experiment [7], 5.68 µM (active); in experiment [8], 6.09 µM (active). The AC50 in experiment [9] was 5.62 µM (active); in experiment [10] it was 4.22 µM (active); in experiment [12], 11.3 µM (active); in experiment [13], 1.45 µM (active); in experiment [14], 33.4 µM (active).
On to `O=c1[nH]c2ccccc2c(=O)o1`, for which the call in experiment [1], in [2], in experiment [3], in experiment [19], in experiment [4] and in experiment [5] was inactive. In addition, the result in [20], in experiment [11], in experiment [18], in experiment [14], in experiment [15] and in [17] was inactive.
For `CCC(C)(C)c1ccc(O)cc1`, the AC50 is 46.1 µM (active) in experiment [1], 33.4 µM (active) in [4] and 7.92 µM (active) in experiment [15]. In addition, the call in experiment [2], in experiment [3], in [19], in experiment [5], in experiment [6] and in [7] was inactive. For the same compound, the outcome in experiment [8], in [9], in experiment [10], in experiment [12], in experiment [13] and in experiment [14] was inactive.
With `COP(N)(=S)OC`, the compound was called inactive in experiment [1], in [2], in experiment [3], in [19], in experiment [4] and in [5]. Further, the compound was called inactive in experiment [6], in experiment [7], in experiment [8], in experiment [9], in experiment [10] and in experiment [12]. Besides, the result in [13] and in [15] was inactive.
